test system: VDR:RXRa (NR concentration 270 nM, RXRa partner concentration 90 nM); assay: PBM binding z-score (relative to random genomic background probes); higher = stronger binding; sequences stand for … in GC…GCGATTGACAGCGTAGAATGAAGG
Experimental: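 Protein-binding microarray (Agilent 4x180K custom design, double-stranded 60-nt probes: 5' GC cap, 34-nt variable region, 24-nt constant primer region; full probe sequence given). Purified or IVT nuclear receptor:RXRα heterodimers (3:1 NR:RXRα, mostly 270:90 nM) or homodimers were incubated for 1 h in PBS with 2% milk and no ligand, then detected with Alexa488 antibodies. Fluorescence from o1-orientation probes (~5 replicates averaged) was converted to z-scores against 500 random hg19 background probes. Variable regions are seed direct-repeat (DR0–DR5) sites, all their single-nucleotide variants and half-site ablations.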

Sequence	PBM binding z-score
CTAAGTAGGTTAAGGGGGTCATTCAGTTTGAAAG	7.19
ATCGAAAGGTCGACGAGGAGAGTATACACCGTTT	3.3
TCTCGGAGGACACGAAGGTCAGCGCTTTCCAGAG	2.35
ATATGTAGGTTAGGGTCATACAGAAAGTAGGGAA	4.24
CCTCGGAGGACAGAAGGTCAGATCTGTCCGCTTT	0.977
CCCACTGGGGCAAAGGTTACCATACTCAGTACGA	1.61
CGAAATAGGTCACCAGGACAGTGAAGAGGTTGGA	2.91
CCTGCTAGGTCATGGTCAGGTAATCTACAGTATG	1.76
ATATGTAGGATAGGGTCATTCAGAAAGTAGGGAA	3.79
AGACAAAGTTCAGGACGAGGTAACGTAAAGCACG	2.91
TAGCCTCGGTCATTGGGCCAGTATAGTACGCATC	-0.539
CCTTACGGGTCACTTACAGGTTATAGCATTTGGA	3.6
CCTACTGGGCCAAAACGGTCATTGATGCCGATAA	-0.116
CCGAGTAGCTTACGAGGGGGCATTCAGTGCGAAT	3.41
TTACCAAGGTGAACTGAGGTCGTTGATCCAACTC	5.77
CCTACTGGGCCAAAGGTCATAGATTCCAATGCTC	4.17
AGTCAGAGTTCATCTAGGTAACGTAAGATATGCT	5.48
CGAACTAGGTGAAAGGACAGTGAAAGGCGACGTA	-0.353
TGAATGAAGTTAAAGATCAGGGAACGTGGCGTCG	-0.41
CGAACTAGGTCACCCGGACAGTGAAGAGGTTGGA	2.69

Sequence	PBM binding z-score
CTATGTAGGTTGAGGGGGTCATTCAGTTTGAAAG	7
CCTTACGGGTCAAGGTTATATCACGGGTGGTACG	3.49
ATCGAAAGGTCGACGAGGTGAGTATGCACCGTTT	5.27
AGAATGAGGTTACCAAAGATCAGTGAAACGCTTG	1.45
CCTGCTAGTTCATGGTCAGCTAATCTACAGTATG	0.708
CCTTACGGGTCACTCAAGGTTATAGCATCGGAGT	5.32
CTATGTATGTTAAGGGGGTCATTCAGTTTGAAAG	6.64
CTATGTAGGTTAAGGGGGTCATCCAGTTTGAAAG	7.32
CCGAGTAGGTTACGAGGGGGCATACAGTGCGAAT	4.67
ACTCGGAGGACAAACGTCAGAGCTACGCCAGTGA	-0.401
CTATATAGGTTAAGGGGGTCATTCAGTTTGAAAG	7.71
AGTCAAAGTTCTTCTAGGTAACGTAAGATATGCT	0.489
CATACTAGGTCAAAGGTCAAAGTCGAGCCAACCA	6.61
TCGAGTAGATTACGGGGGCATTCAGGGATGAAGA	2.83
CCTTACCGGTCAAGGTTATAGCACGGGTGGTACG	0.829
CCGAGTAGGTTACGAGGGGGCATTCGGTGCGAAT	5.48
ATCGAAAGGTCGTGAGGTGTGTATACAGAAAGGC	4.55
ATATGTAGGTTACATCCGAGTCATTCAGGCTATG	0.386
CGAAGTAGGTCAAAGGACAGTGAAAGGCGACGTA	1.9
CCTTCTGGGCCATTCAGAGGTCATTGATCATATG	4.01
